Bioassay records: PubChem, University of Kansas High Throughput Screening Laboratory
Compounds with a hit are over-represented: about 3.5% of the library has one in this group of screens.
Pf apPOL inh – Pf-apPOL DNA polymerase inhibition; Recombinant Pf-apPOL, molecular beacon fluorescence, 1.5 h; inhibition, % at 10 µM; actives 0.25% (n = 210,000); AID 1794808
mHTT-CaM PPI inh – mHTT-calmodulin interaction abrogation; P42858; AlphaScreen His-mHTT/GST-CaM binding, luminescence; inhibition, % at 15 µM; actives 3.6% (n = 190,000)
Each line names hits and unclear results; the compound was inactive in the other large screens. No stated cut-off is given here; in the data, active means inhibition above about 50%; inactive means the rest.

C1=C(c2ccc3c(c2)c2c4n3CCNC4CCC2)CCC1 (stereo unspecified)	mHTT-CaM PPI inh 55.0
CC(C)c1ccc(C2C3=C(CC(C)(C)CC3=O)NC3=C2C(=O)c2ccccc23)cc1 (stereo unspecified)	mHTT-CaM PPI inh 65
COc1ccc(NC(=O)C2CCN(c3cc(N4CCCC4)ncn3)CC2)cc1OC	none
COc1cccc(NS(=O)(=O)c2ccc3[nH]c4c(c3c2)CCCCC4)c1	mHTT-CaM PPI inh 98
Cc1[nH]nc2c1C(c1cc(F)ccc1F)CC(=O)N2 (stereo unspecified)	none
CCc1cc2c(C)cc(=O)oc2cc1OCC(=O)Nc1cccc(C)c1	none (no result: mHTT-CaM PPI inh)
CC(=O)Nc1ccc(CNc2ccc3c(c2)CCC3)cc1	none
CCN(CCCNC(=O)c1cn(CCOC)c(=O)c2c1c1ccccc1n2C)c1ccccc1	none
O=C1/C(=C/c2ccc(F)cc2F)Sc2ccccc21	none
COc1ccc(NC(=O)CC2(C)NN=C(c3ccccc3)S2)c(OC)c1 (stereo unspecified)	mHTT-CaM PPI inh 73
COc1ccc(OC)c(NC(=O)N2CCc3cn(C)c4cccc(c34)C2)c1	mHTT-CaM PPI inh 62.0
OCCN(CCO)CC(O)COc1ccc(C23CC4CC(CC(C4)C2)C3)cc1 (stereo unspecified)	none
Cn1c(N2CCC(C(=O)Nc3ccc(Cl)cc3)CC2)cc(=O)n(C)c1=O	none
CN(C)C=Nc1c(C#N)cnn1-c1ncnc2sc(-c3ccccc3)cc12	mHTT-CaM PPI inh 82
CCc1ccc(S(=O)(=O)N=C2C=CC(=O)C(Br)=C2)cc1	mHTT-CaM PPI inh 72
O=C1NC2(Nc3sc4c(c31)CCCC4)C(=O)Nc1ccccc12 (stereo unspecified)	none
CCOC(=O)c1csc(NC(=O)C2CCN(S(=O)(=O)c3ccc(F)cc3)CC2)n1	none
O=C(Cn1c(C2CC(=O)N(CCc3ccccc3)C2)nc2ccccc21)N1CCOCC1 (stereo unspecified)	none
COc1ccc(-c2ccc(C)cc2)cc1[C@H]1[C@H]2C=CC[C@@H](C)[C@@H]2C(=O)N1Cc1ccccc1	none
O=C(CCCN1C(=O)c2cccnc2C1=O)NCC1COc2ccccc2O1 (stereo unspecified)	none
COc1ccccc1C(=O)N1CCN(C2=NN=C(c3ccccc3)CS2)CC1	mHTT-CaM PPI inh 79
CCC(C)NC(=O)CSc1nc2n[nH]c(C)c2c(=N)n1-c1ccc(OC)cc1 (stereo unspecified)	none
COCCCNC(=O)C1CCN(Cc2cc3ccccc3n2Cc2ccc(C)cc2)CC1	mHTT-CaM PPI inh 76
CC(C)Oc1ncnc2sc3c(c12)CCCC3	none
C=CCNS(=O)(=O)c1ccc(NC(C)=O)cc1	none
Cc1nnsc1C(=O)N1CCN(Cc2nc3ccccc3[nH]2)CC1	none
O=C(Nc1nc2c(s1)CN(CC(=O)N1CCCc3ccccc31)CC2)c1cnccn1	mHTT-CaM PPI inh 63
O=S(=O)(c1ccc2[nH]c3c(c2c1)CCCCC3)N1CCCCC1	mHTT-CaM PPI inh 75.7
O=C(CN1CCN(Cc2nc3ccccc3[nH]2)CC1)c1ccccc1	none
CCc1ccc(C(c2ccc(CC)o2)c2cc3c(cc2[N+](=O)[O-])OCO3)o1	mHTT-CaM PPI inh 84
Cc1[nH]c2ccc(Br)cc2c(=O)c1CN1CCOCC1	none
O=c1oc2ccc(Br)cc2cc1-c1nc2ccccc2[nH]1	Pf apPOL inh 83
COc1ccc2cc(C(=O)NC(C)=O)c(=Nc3ccc(F)cc3)oc2c1	none
CCc1ccc(S(=O)(=O)N2CCCC2c2nc(-c3cccc(C)c3)no2)cc1 (stereo unspecified)	none
CCN(CCC(=O)N1CCCCC1)C(=O)c1ccoc1	none
COc1ccc(NC2=CC(=NS(=O)(=O)c3cc(C)ccc3C)c3ccccc3C2=O)cc1	none
CCCCOc1ccc(S(=O)(=O)N2CCC(Cc3nc4cccnc4n3C)C2)cc1 (stereo unspecified)	none
Cc1cccc(CNC(=O)c2cc(NC(=O)C(C)C)cc3nc(C)ccc23)c1	none
COc1cc(OC)c(OC)cc1CNc1sc2c(c1C(=O)Nc1ccccc1OC)CCC2	mHTT-CaM PPI inh 53
O=C(CSc1nccn1C1CCCCC1)NCc1ccc(F)cc1	none
Cc1cc(C)c(S(=O)(=O)N=C2C=CC(=O)C(Br)=C2)cc1C	mHTT-CaM PPI inh 58
Brc1ccc(-c2cc3ccccn3c2)cc1	none
Cc1cccc(NC(=O)Cn2[nH]c3c(cnc4ccc(Cl)cc43)c2=O)c1C	none
CC(Oc1ccc(Cl)cc1Cl)C(=O)Nc1ccc(C(N)=O)cc1 (stereo unspecified)	none
Cc1ccc(NC(=O)N(C)Cc2ccoc2)cc1	none
Cc1ccc2nc(/C(C#N)=C/c3ccc([N+](=O)[O-])o3)[nH]c2c1	none
CCN1CCN(Cc2c(O)ccc3c2OC(=CC=Cc2ccccc2)C3=O)CC1	none
COCCn1cc2c3c(cccc31)CN(C(=O)c1cccc(C(F)(F)F)c1)CC2	mHTT-CaM PPI inh 69.6
CSc1cccc(NC(=O)CN2CCC3(CC2)N=C(c2cccc(C)c2)C(=O)N3)c1	mHTT-CaM PPI inh 70
CCN(C)C(=O)c1ccccc1N1CCC(NC(=O)c2cc(F)cc(F)c2)CC1	none
CCCn1ncc(N2CCC(C(=O)Nc3cccc(C)c3)CC2)cc1=O	none
O=C(Cc1ccc(F)cc1)NCCOc1ccc(-c2ccc(F)cc2)nn1	none
O=C(NCCN1CCCCC1)c1ccc(NC(=O)C2CCC2)cc1N1CCCCC1	none
COc1ccc(NC(=O)C2CCN(c3cc(=O)n(C)c(=O)n3C)CC2)cc1	none
CCN1CC=C2C(C#N)=C(N)C(C#N)(C#N)C(c3cccnc3)C2C1 (stereo unspecified)	none
CCOc1ccc(NS(=O)(=O)c2ccc3[nH]c4c(c3c2)CCCC4)cc1	mHTT-CaM PPI inh 91
COc1ccc(N(CC(=O)NCC2CCCO2)S(C)(=O)=O)c(OC)c1 (stereo unspecified)	none
COC(=O)C1=C(C(=O)OC)[C@]2([C@@H]3C/C=C\CN[C@@H](Cc4ccccc4)C(=O)N3Cc3ccccc3)C=C[C@H]1O2	none
COc1ccc(C2=C(CN(C)C)C(c3ccccc3)c3ccccc3O2)cc1 (stereo unspecified)	mHTT-CaM PPI inh 71.0
N#CC1=C(N)SC(N)=C(C#N)C1c1cccc2ccccc12	none
O=[N+]([O-])c1cc([N+](=O)[O-])c2cccnc2c1Nc1ccc(O)cc1	mHTT-CaM PPI inh 75
Cc1ccsc1C1C=C(c2cccc(Br)c2)Nc2nnnn21 (stereo unspecified)	none
Cc1cccc(CNC(=O)CCC(=O)N2CC3CCCN3c3ccccc32)c1 (stereo unspecified)	none
CCC(C)c1ccc(NC(=O)COc2ccccc2OC)cc1 (stereo unspecified)	none
CC1=C(C(N)=O)C(c2ccccc2)n2nc(SCc3ccccc3Cl)nc2N1 (stereo unspecified)	none
